VDR inhibitor: Inhibitors of the vitamin D receptor (VDR): qHTS | VDR-SRC2-3 peptide fluorescence polarization, 2 h | Potency, µM, usual class: inhibitors | actives 0.93% (n = 400,000) | AID 504847, 2011
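Fluorescence polarization assay measuring small-molecule disruption of VDR binding to the coregulator peptide SRC2-3. Compounds were pin-transferred (23 nl) into the reagent mix and incubated 2 h at room temperature before reading.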
Pin1 inhibitor: qHTS Assay to Find Inhibitors of Pin1; Peptidyl-prolyl cis-trans isomerase NIMA-interacting 1 (Homo sapiens), Q13526; Pin1 FP peptide displacement, HiFluor488, 10 min; Potency, µM (top dose mostly 115 µM), actives largely listed as inhibitors; actives 0.009% (n = 390,000); AID 504891, 2011; active = well fitted inhibition curve with a large enough effect in the polarisation, with a control signal flat, not every such curve was filed as active; inconclusive = small, poorly fitted or top-dose-only effect, or effect the other way, or a change in a side signal; inactive = no such curve, though single readings can be large or run the other way; the % refers to the polarisation
GLS inhibitor: qHTS for Inhibitors of Glutaminase (GLS); GLS enzymatic activity, qHTS titration; actives 0.21% (n = 410,000); Glutaminase kidney isoform, mitochondrial (Homo sapiens), O94925; AID 624170, 2012; Potency, µM (highest dose often 45.5 µM), most hits filed as inhibitors
Target sequence (O94925 whole entry, looked up, canonical isoform): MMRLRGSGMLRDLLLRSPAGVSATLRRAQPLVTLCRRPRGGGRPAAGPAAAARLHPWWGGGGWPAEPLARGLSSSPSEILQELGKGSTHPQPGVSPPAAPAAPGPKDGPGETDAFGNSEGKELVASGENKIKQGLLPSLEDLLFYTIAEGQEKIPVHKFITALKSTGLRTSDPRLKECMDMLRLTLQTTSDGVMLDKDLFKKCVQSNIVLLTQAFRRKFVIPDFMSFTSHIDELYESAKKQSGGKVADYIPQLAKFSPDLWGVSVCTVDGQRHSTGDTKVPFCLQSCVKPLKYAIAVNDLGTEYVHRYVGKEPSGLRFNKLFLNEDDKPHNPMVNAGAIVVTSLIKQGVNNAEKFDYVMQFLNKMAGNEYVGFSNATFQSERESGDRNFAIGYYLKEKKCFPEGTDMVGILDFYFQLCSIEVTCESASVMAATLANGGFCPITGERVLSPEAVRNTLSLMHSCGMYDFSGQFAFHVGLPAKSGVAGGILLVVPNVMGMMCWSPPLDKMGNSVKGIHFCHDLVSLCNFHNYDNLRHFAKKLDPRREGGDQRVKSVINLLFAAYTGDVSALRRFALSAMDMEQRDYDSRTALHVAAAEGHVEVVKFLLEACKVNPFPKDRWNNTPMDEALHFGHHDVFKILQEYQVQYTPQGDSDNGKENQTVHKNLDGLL
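Read-out is an Amplex red fluorescence increase coupled through glutamate oxidase and HRP, measured before and after 30 min room-temperature incubation. hKGA is in 45 mM KH2PO4 (pH 8.2) with 0.02% Tween-20; glutamine added as 1mM solution.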
PGK inhibitor: qHTS Assay to Find Inhibitors of Phosphoglycerate Kinase | Phosphoglycerate kinase, glycosomal (Trypanosoma brucei brucei), P07378 | PGK/GAPDH coupled, Kinase-Glo luminescence, 60 min | Potency, µM (series often up to 57.5 µM), hits mostly inhibitors | actives 0.043% (n = 380,000) | AID 602233, 2012; note: nearly all actives have a fitted effect of over 60% in size
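Recombinant glycosomal PGK reaction used 1,3-bisphosphoglycerate generated in-well by GAPDH (100nM final) in 100mM TEA pH 7.6, 5mM MgCl2, 0.01% Tween-20. After 60 minutes at room temperature, ATP was read by Kinase-Glo Plus luminescence end-point.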
Tb PFK inh-1: qHTS Assay to Find Inhibitors of T. brucei phosphofructokinase. ATP-dependent 6-phosphofructokinase (Trypanosoma brucei brucei), O15648. T. brucei PFK, ADP-Glo luminescence. Potency, µM (titrated, usually from 57.5 µM), hits mostly inhibitors. actives 0.17% (n = 330,000). AID 485367, 2010; note: nearly all actives have a fitted effect of over 60% in size
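ADP-Glo luminescence quantified ADP after 45 min at room temperature, with 1.25 nM T. brucei PFK, 0.1 mM ATP and 0.5 mM fructose-6-phosphate in pH 8.0 TEA buffer. qHTS titrations up to 57 µM; curves classified by quality.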
Tb PFK KinaseGlo: Tb PFK orthogonal confirmatory assay using ATP depletion (Kinase-Glo Plus) as an alternative measure of Tb PFK activity: Hit Validation; shares compounds with Tb PFK inh-1; Tb PFK enzyme, ATP depletion, Kinase-Glo Plus luminescence; Potency, µM (doses to about 57.5 µM); actives 47% (n = 1,100); calls by dose curve; note: nearly all actives have a fitted effect of over 60% in size
Tb PFK inh-2: Inhibitors of T. brucei phosphofructokinase: Hit Validation | shares compounds with Tb PFK inh-1 | purified T. brucei PFK, ADP-Glo luminescence, 45 min | actives 41% (n = 1,100) | Potency, µM (top dose mostly 57.5 µM), actives largely listed as inhibitors; note: nearly all actives have a fitted effect of over 60% in size
A number is an active result; - = inactive; ? = inconclusive; . = no result given; ! = not confirmed by another sample. Sampled rows, rich in hits. Any-hit rate of the full collection: about 1.1%. Unless noted, calls come from the whole dose curve; as a rule, active = well fitted curve in the direction sought with a large enough effect; inconclusive = small, poorly fitted or top-dose-only effect, or another doubt; inactive = no such curve, though single readings can be large; an effect the other way counts as inactive or inconclusive.

SMILES	VDR inhibitor	Pin1 inhibitor	GLS inhibitor	PGK inhibitor	Tb PFK inh-1	Tb PFK KinaseGlo	Tb PFK inh-2
CC(=O)OCC1=C(C(=O)O)N2C(=O)[C@@H](NC(=O)CCC[C@@H](N)C(=O)O)[C@H]2SC1	-	.	.	.	.	.	.
Cn1c(=O)n(C)c2cc(CNCCc3ccccc3F)ccc21	-	-	-	-	.	.	.
CN(C)C(CNC(=O)Cc1ccc(Br)cc1)c1ccccc1 (stereo not given)	-	-	-	-	-	.	.
C[C@@H]1CO1	-	.	.	.	.	.	.
O=C(OCc1ccc(Cl)c(Cl)c1)c1ccccn1	-	-	-	-	?	.	.
Clc1ccc([C@H]2CC3CCC2N3)cn1 (stereo not given in full)	.	.	-	.	.	.	.
C[C@H](NC(C)(C)C)C(=O)c1cccc(Cl)c1	-	.	-	.	.	.	.
NS(=O)(=O)c1ccc(NC(=O)Nc2ccc(C(F)(F)F)cc2)cc1	-	-	-	-	?	6.01µM	13.5µM
Cc1c(Br)c([N+](=O)[O-])nn1CC(=O)Nc1ccc(C(N)=O)cc1	-	-	-	-	19µM	13µM	27µM
Oc1ccc(C2CNCc3sccc32)cc1O (stereo not given)	12.6µM!	-	?	-	?	?	?
O=C(COC(=O)Cc1ccccc1)NC(=O)NC1CCCCC1	-	-	-	-	-	.	.
C=C1C(O)C2OC3(CCC(/C=C/C(C)C4CC(C)=CC5(OC(CC(C)(O)C(=O)O)CCC5O)O4)O3)CCC2OC1C(O)CC(C)C1OC2(CCCCO2)CCC1C (stereo not given)	-	.	.	.	.	.	.
CC(C)(C)C(=O)[C@@H]1[C@@H]2C(=O)N(c3ccc4c(c3)OCCO4)C(=O)[C@@H]2C2c3ccccc3C=CN21 (stereo not given in full)	-	-	-	-	?	-	-
CCCCC/C=C\C/C=C\C/C=C\C/C=C\CCCC(=O)NCc1ccc(O)c(OC)c1	45µM	.	.	.	.	.	.
COc1cc(/C=C/c2ccc3c([N+](=O)[O-])cccc3n2)ccc1OCC(=O)O	-	-	-	-	?	-	?
COc1ccc(/C=N/NC(=O)c2cccc([N+](=O)[O-])c2)cc1OC	-	?	-	-	-	.	.
N#Cc1ccc(NC(=O)CCNC(=O)c2ccco2)cc1Cl	-	-	-	-	-	.	.
COc1cccc(CC(=O)Nc2ccc(S(=O)(=O)Nc3nccs3)cc2)c1	-	-	-	-	19µM	19µM	?
CCN(CC)C(=O)c1ccc(NC(=O)COC(=O)c2ccc(Cl)s2)cc1	?	-	-	-	-	.	.
C=CCN(C1=NCCN1)c1c(Cl)cccc1Cl	-	.	-	.	.	.	.
CC(C)Oc1ccc(C(=O)Nc2ccc3c(c2)CCCN3C(=O)c2cccs2)cc1	-	-	-	-	.	.	.
CN1CCc2cc3c(cc2[C@@H]1[C@@H]1OC(=O)c2c1ccc1c2OCO1)OCO3	-	.	.	.	.	.	.
Cn1c(=O)[nH]c(=O)c2c1nc(SCCN1CCCCC1)n2CCCc1ccccc1	35.5µM	-	-	-	?	6.75µM	16.9µM
Cc1cc(-c2cc(C)c(N)c(C)c2)cc(C)c1N	-	-	-	-	.	.	.
O=C(Cc1ccc(Cl)cc1)Nc1ccc(S(=O)(=O)N2CCOCC2)cc1	-	-	-	-	21.3µM	9.53µM	26.9µM
SMILES	VDR inhibitor	Pin1 inhibitor	GLS inhibitor	PGK inhibitor	Tb PFK inh-1	Tb PFK KinaseGlo	Tb PFK inh-2
O=C(Cc1ccc(Cl)c(Cl)c1)Nc1cccc(S(=O)(=O)N2CCOCC2)c1	-	-	-	-	21.3µM	9.53µM	16.9µM
O=C(OCc1cccc([N+](=O)[O-])c1)c1ccc[nH]c1=O	-	-	-	-	7.6µM	8.5µM	6.7µM
C=C(C)[C@]12C[C@@H](C)[C@@]34O[C@](Cc5ccccc5)(O[C@@H]1[C@@H]3C=C(COC(=O)Cc1ccc(O)c(OC)c1)C[C@]1(O)C(=O)C(C)=C[C@@H]41)O2	-	.	.	.	.	.	.
O=[N+]([O-])c1ccc(CN2CC=C(c3ccccc3)CC2)cc1	-	-	-	-	-	.	.
C=CCN1C(=O)NC(=O)/C(=C\c2ccc(-c3ccccc3[N+](=O)[O-])o2)C1=O	18µM	-	18µM	-	-	.	.
O=C(NCC(F)(F)F)c1ccc(S(=O)(=O)Nc2ccccc2N2CCCC2)cc1	-	-	-	-	?	-	?
O=C1C=CC(=O)c2c(O)cccc21	40µM	.	.	.	.	.	.
C=CCN1C(=O)/C(=C/c2ccc(N3CCOCC3)o2)C(=O)NC1=S	-	?	-	-	-	.	.
CC(NC(=O)CCl)c1ccc(Cl)c(Cl)c1 (stereo not given)	-	-	-	-	19µM	21.3µM	23.9µM
O=C(Nc1ccc(OC(F)(F)F)cc1)c1cccn(Cc2ccccc2Cl)c1=O	-	-	-	-	.	.	.
C=C[C@@H]1CN2CC[C@H]1C[C@H]2[C@H](O)c1ccnc2ccccc12	-	.	-	.	.	.	.
COc1cc(/C=C/c2ccc3cccc([N+](=O)[O-])c3n2)ccc1OCC(=O)O	-	-	?	-	?	-	-
CC=C(CC)C1(CCC)C(=O)NC(=S)NC1=O	-	-	-	-	.	.	.
COc1cc(OC)c(OC)cc1/C=C1\C(=O)NC(=O)N(Cc2ccccc2)C1=O	-	-	-	-	-	.	.
CC(O)(CS(=O)(=O)c1ccccc1)C(=O)Nc1ccc(C(F)(F)F)cc1 (stereo not given)	-	-	-	-	-	.	.
COc1ccccc1C(=O)Nc1ccc2c(c1)C(=O)NC2=O	-	-	-	-	24µM	19µM	?
CC(C)CN1CCCC2(CCN(C(=O)Oc3ccccc3)CC2)C1	-	.	.	.	.	.	.
COc1ccc(CNC(=O)N2CCN(c3cccc(Cl)c3)CC2)cc1OC	-	-	-	-	26.9µM	12µM	23.9µM
C[C@@H](N)Cn1ccc2cc(F)c(Cl)cc21	-	.	.	.	.	.	.
Nc1ncccc1OCc1ccc(Cl)c(Cl)c1	-	-	-	-	13.5µM	5.36µM	16.9µM
NCCc1ccc(O)c(O)c1	-	-	-	-	?	?	-
c1cncc([C@@H]2CCCCN2)c1	-	.	.	.	.	.	.
O=S(=O)(c1ccc2nc(COc3ccc(Cl)cc3Cl)[nH]c2c1)N1CCOCC1	-	-	-	-	?	?	?

Compound activity deposited in PubChem by National Center for Advancing Translational Sciences (NCATS).
